In PubChem BioAssay (NCATS):
Records with an inconclusive call do not appear. Calls of active or inactive are those of the source. Unless noted, calls come from the whole dose curve; as a rule, active = well fitted curve in the direction sought with a large enough effect; inconclusive = small, poorly fitted or top-dose-only effect, or another doubt; inactive = no such curve, though single readings can be large; an effect the other way counts as inactive or inconclusive.

Legend:
[1] = qHTS of pediatric cancer cell lines to identify multiple opportunities for drug repurposing: Primary screen for TC32 cells (AID 1347089); note: nearly all actives have a fitted effect of over 60% in size
In short: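 TC32 cells, 500-1,000/well in growth medium, compound-treated 48 h at 37 °C; viability from CellTiter-Glo luminescence. Primary screen: MIPE 11-point (0.78 nM–46 µM final), NPC 8-point (0.59 nM–46 µM final); confirmatory at 11-point dilutions.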

[2] = qHTS of pediatric cancer cell lines to identify multiple opportunities for drug repurposing: Primary screen for DAOY cells (AID 1347090); note: series mostly up to about 46 µM; nearly all actives have a fitted effect of over 55% in size
In short: (§1)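 Eight- or eleven-point concentration series, 48 h treatment at 37 degrees C in growth media; readout CellTiter-Glo luminescence. Potency and efficacy were taken from the concentration-response curves.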

[3] = qHTS of pediatric cancer cell lines to identify multiple opportunities for drug repurposing: Primary screen for SJ-GBM2 cells (AID 1347091)
In short: as §1

[4] = qHTS of pediatric cancer cell lines to identify multiple opportunities for drug repurposing: Primary screen for A673 cells (AID 1347092); note: nearly all actives have a fitted effect of over 45% in size
In short: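 A673 cells (500-1,000 cells/well) were treated 48 hours at 37 degrees C with compounds at 11-point (0.78 nM to 46 µM) or 8-point (0.59 nM to 46 µM) dilutions. Viability read by CellTiter-Glo luminescence; concentration-response curves fitted.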

[5] = qHTS of pediatric cancer cell lines to identify multiple opportunities for drug repurposing: Primary screen for SK-N-MC cells (AID 1347093); note: series mostly up to about 46 µM
In short: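 Metabolically active cells were quantified by ATP-dependent luminescence (CellTiter-Glo, 15 min at room temperature) following 48 h treatment. Cells had been plated at 500-1,000 per well and settled for 5 h beforehand.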

[6] = qHTS of pediatric cancer cell lines to identify multiple opportunities for drug repurposing: Primary screen for BT-37 cells (AID 1347094); note: series mostly up to about 57 µM
In short: (§2)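 ATP-based luminescence (CellTiter-Glo) quantifies viability after a 48-hour exposure. Compounds are dosed across 8 or 11 final concentrations; DMSO and 2.3 µM bortezomib serve as controls.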

[7] = qHTS of pediatric cancer cell lines to identify multiple opportunities for drug repurposing: Primary screen for NB-EBc1 cells (AID 1347095)
In short: as §2

[8] = qHTS of pediatric cancer cell lines to identify multiple opportunities for drug repurposing: Primary screen for U-2 OS cells (AID 1347096); note: nearly all actives have a fitted effect of over 50% in size
In short: (§3)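 Cells (500-1,000/well) in growth media were settled 5 h at 37 degrees C, then given compounds for 48 h. Viability was read as CellTiter-Glo luminescence. Primary runs used MIPE at 11 points (0.78 nM-46 µM) and NPC at 8 points (0.59 nM-46 µM); follow-ups used 11 points.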

[9] = qHTS of pediatric cancer cell lines to identify multiple opportunities for drug repurposing: Primary screen for Saos-2 cells (AID 1347097); note: nearly all actives have a fitted effect of over 40% in size
In short: as §2

[10] = qHTS of pediatric cancer cell lines to identify multiple opportunities for drug repurposing: Primary screen for SK-N-SH cells (AID 1347098);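 note: DMSO served as neutral control and bortezomib at 2.3 µM as positive control; nearly all actives have a fitted effect of over 65% in size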
In short: (§4)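 Cells (500-1,000/well) rested 5 h, then received compounds for 48 h; metabolically active cells were measured by CellTiter-Glo luminescence. Final concentrations spanned up to 46 µM (MIPE, 11-point) or 0.59 nM-46 µM (NPC, 8-point) in primary screens, 11-point in follow-ups.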

[11] = qHTS of pediatric cancer cell lines to identify multiple opportunities for drug repurposing: Primary screen for NB1643 cells (AID 1347099); note: nearly all actives have a fitted effect of over 50% in size
In short: as §2

[12] = qHTS of pediatric cancer cell lines to identify multiple opportunities for drug repurposing: Primary screen for LAN-5 cells (AID 1347100)
In short: as §3

[13] = qHTS of pediatric cancer cell lines to identify multiple opportunities for drug repurposing: Primary screen for BT-12 cells (AID 1347101); note: nearly all actives have a fitted effect of over 25% in size
In short: as §4

[14] = qHTS of pediatric cancer cell lines to identify multiple opportunities for drug repurposing: Primary screen for Rh18 cells (AID 1347102); note: nearly all actives have a fitted effect of over 65% in size
In short: as §3

[15] = qHTS of pediatric cancer cell lines to identify multiple opportunities for drug repurposing: Primary screen for OHS-50 cells (AID 1347103); note: nearly all actives have a fitted effect of over 40% in size
In short: as §4

[16] = qHTS of pediatric cancer cell lines to identify multiple opportunities for drug repurposing: Primary screen for RD cells (AID 1347104); note: nearly all actives have a fitted effect of over 55% in size
In short: as §2

[17] = qHTS of pediatric cancer cell lines to identify multiple opportunities for drug repurposing: Primary screen for MG 63 (6-TG R) cells (AID 1347105); note: nearly all actives have a fitted effect of over 50% in size
In short: as §2

[18] = biological target: T1, Tyrosine-protein phosphatase non-receptor type substrate 1 (Homo sapiens) + Leukocyte surface antigen CD47 (Homo sapiens) (UniProt P78324+Q08722); experiment: CD47-SIRPalpha protein protein interaction - HTRF assay qHTS validation (AID 1347058; active = well fitted curve in the direction sought with a large enough effect in the signal ratio, not every such curve was filed as active; the % refers to the signal ratio; note: series mostly up to about 38 µM)
In short: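 Soluble extracellular domains (6His-CD47, Avi-tag-biotinylated SIRPalpha) in PBS pH 7.4 with 0.05% IGEPAL CA-630. Compounds were preincubated 30 min at RT with CD47 and anti-His-Eu, then SIRPalpha and SAV-XL665 were added. TR-FRET 665/615 ratio.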

[19] = biological target: T1, Tyrosine-protein phosphatase non-receptor type substrate 1 (Homo sapiens) + Leukocyte surface antigen CD47 (Homo sapiens); experiment: CD47-SIRPalpha protein protein interaction - Alpha assay qHTS validation (AID 1347059);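 note: bead proximity luminescence from CD47 binding SIRPalpha after compound preincubation with SIRPalpha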
In short: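 In PBS (pH 7.4) with 0.05% IGEPAL CA-630, compound is preincubated with biotin-Avi-SIRPalpha ectodomain before His-CD47 ectodomain and affinity beads are added. Light-protected room-temperature incubations; AlphaScreen readout.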

[20] = biological target: Parathyroid hormone/parathyroid hormone-related peptide receptor (Homo sapiens) (UniProt Q03431); experiment: qHTS for PTHR1 Agonists: Optimization Screen against the NCGC LOPAC library (AID 1347079);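 note: GloSensor cAMP luminescence in HEK-293 GP2 cells expressing human PTHR1 with IBMX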
In short: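 HEK-293 GP2 cells, PTHR1 + GloSensor cAMP; 3000 cells/well, o/n. Luciferin + IBMX 0.5mM each (stock), 1 hr 37C. Cpd titration, 1 hr 37C. Lum after 15 min RT. Ctrl M-PTH(1-15) top 10uM.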

Measured: Potency

T1 sequence (P78324 whole entry, looked up, the tested form may be a part): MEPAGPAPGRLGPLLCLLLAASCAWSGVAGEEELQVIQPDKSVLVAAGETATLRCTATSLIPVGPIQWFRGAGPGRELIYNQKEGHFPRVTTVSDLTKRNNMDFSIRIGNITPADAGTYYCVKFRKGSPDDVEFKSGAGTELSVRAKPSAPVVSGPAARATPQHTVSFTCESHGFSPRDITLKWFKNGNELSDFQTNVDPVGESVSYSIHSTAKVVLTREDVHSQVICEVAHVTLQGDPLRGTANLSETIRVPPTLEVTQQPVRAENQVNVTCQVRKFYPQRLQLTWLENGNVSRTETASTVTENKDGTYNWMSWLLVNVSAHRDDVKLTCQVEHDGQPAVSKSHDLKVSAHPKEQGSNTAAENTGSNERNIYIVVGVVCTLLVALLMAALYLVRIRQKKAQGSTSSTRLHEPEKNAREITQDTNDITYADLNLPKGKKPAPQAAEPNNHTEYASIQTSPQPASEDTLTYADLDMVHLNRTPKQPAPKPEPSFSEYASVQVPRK
T1 sequence (Q08722 whole entry, looked up, the tested form may be a part): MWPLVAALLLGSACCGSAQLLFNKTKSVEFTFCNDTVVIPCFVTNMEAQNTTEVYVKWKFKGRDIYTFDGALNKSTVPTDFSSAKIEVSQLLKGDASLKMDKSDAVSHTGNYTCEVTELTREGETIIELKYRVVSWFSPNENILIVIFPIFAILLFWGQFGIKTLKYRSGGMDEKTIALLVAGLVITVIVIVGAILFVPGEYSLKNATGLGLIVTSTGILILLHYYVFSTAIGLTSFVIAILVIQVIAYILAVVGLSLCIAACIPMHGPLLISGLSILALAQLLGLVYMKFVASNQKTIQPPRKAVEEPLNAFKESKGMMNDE
Parathyroid hormone/parathyroid hormone-related peptide receptor (Homo sapiens), sequence (Q03431 whole entry, looked up): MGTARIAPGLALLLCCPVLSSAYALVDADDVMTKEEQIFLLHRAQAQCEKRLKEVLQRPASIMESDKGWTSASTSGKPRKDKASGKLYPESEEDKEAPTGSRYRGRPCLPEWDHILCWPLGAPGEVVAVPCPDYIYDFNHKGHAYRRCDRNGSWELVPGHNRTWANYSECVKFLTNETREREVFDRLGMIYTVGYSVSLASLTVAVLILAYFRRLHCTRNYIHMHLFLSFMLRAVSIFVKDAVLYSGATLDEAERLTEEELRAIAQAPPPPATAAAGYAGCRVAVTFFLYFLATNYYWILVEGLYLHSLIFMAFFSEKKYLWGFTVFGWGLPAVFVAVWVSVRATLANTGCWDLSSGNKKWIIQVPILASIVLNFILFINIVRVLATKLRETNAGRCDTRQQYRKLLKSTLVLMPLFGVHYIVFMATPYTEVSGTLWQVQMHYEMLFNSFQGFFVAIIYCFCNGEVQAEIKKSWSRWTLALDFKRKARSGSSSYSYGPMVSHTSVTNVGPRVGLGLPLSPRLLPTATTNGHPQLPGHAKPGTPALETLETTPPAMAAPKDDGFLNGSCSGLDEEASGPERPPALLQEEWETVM

C[C@@H]1C[C@H]2[C@@H]3C[C@H](F)C4=CC(=O)C(Cl)=C[C@]4(C)[C@@]3(F)[C@@H](O)C[C@]2(C)[C@@]1(O)C(=O)CO
not listed: [18] | [19] | [20]
inactive: all other assays above

C[C@@H]1C(=O)NC2=Nc3cccc(Cl)c3CN21
inactive: [18] | [19] | [20]

CNCCC(Oc1ccccc1C)c1ccccc1 (stereo not given)
inactive: [18] | [19] | [20]

CCCn1c(=O)[nH]c(=O)c2[nH]cnc21
inactive: [18] | [19] | [20]

COc1cc2c(cc1O)CC[C@@H]1[C@@H]2CC[C@]2(C)[C@@H](O)CC[C@@H]12
inactive: [18] | [19] | [20]

NC[C@H]1O[C@H](O[C@H]2[C@H](O)[C@@H](O[C@H]3O[C@H](CO)[C@@H](O)[C@H](N)[C@H]3O)[C@H](N)C[C@@H]2N)[C@H](N)[C@@H](O)[C@@H]1O
not listed: [18] | [19] | [20]
inactive: all other assays above

Cc1cc(=O)n(-c2ccccc2)n1C
not listed: [18] | [19] | [20]
inactive: all other assays above

CC(O)(P(=O)(O)O)P(=O)(O)O
not listed: [18] | [19] | [20]
inactive: all other assays above

CC(=O)CC(c1ccc([N+](=O)[O-])cc1)c1c(O)c2ccccc2oc1=O (stereo not given)
not listed: [18] | [19] | [20]
inactive: all other assays above

CC(Cc1ccccc1)(NC(=O)CN)c1ccccc1 (stereo not given)
not listed: [15] | [18] | [19] | [20]
inactive: all other assays above

C[C@]12C=CC(=O)C=C1[C@@H](F)C[C@@H]1[C@@H]2[C@@H](O)C[C@@]2(C)[C@H]1CC[C@]2(O)C(=O)CO
not listed: [18] | [19] | [20]
inactive: all other assays above

CC(=O)OCC(=O)[C@@]12N=C(C)O[C@@H]1C[C@H]1[C@@H]3CCC4=CC(=O)C=C[C@]4(C)[C@H]3[C@@H](O)C[C@@]12C
not listed: [18] | [19] | [20]
inactive: all other assays above

O=C(O)CNC(=O)c1ccccc1
not listed: [18] | [19] | [20]
inactive: all other assays above

O=C(O)CCCCC(=O)O
not listed: [18] | [19] | [20]
inactive: all other assays above

NC(CS)C(=O)O (stereo not given)
not listed: [18] | [19] | [20]
inactive: all other assays above

CCCCC1=NC2(CCCC2)C(=O)N1Cc1ccc(-c2ccccc2-c2nn[nH]n2)cc1
not listed: [18] | [19] | [20]
inactive: all other assays above
